# Measured values taken from paper PMC12136788.
# Residue numbers refer to the chain shown, from its start. The full ranking holds about 24,000 sequences; the median of “enrichment r” is about 0.99, and the highest 2% start at about 3.7. Many of the other results were omitted from the sample, so the highest values are more common in it than they were.
# T1: UNK ZnF1-3 (human, UniProt Q9C0B0 31-174)
# T1 sequence: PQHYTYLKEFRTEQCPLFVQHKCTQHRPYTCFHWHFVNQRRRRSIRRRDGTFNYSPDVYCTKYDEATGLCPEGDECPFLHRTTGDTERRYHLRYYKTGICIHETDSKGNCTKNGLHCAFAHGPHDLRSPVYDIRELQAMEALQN
# B1: chr16:67134085:67134086:+_ENSG00000067955_ENST00000412916|hu_mus|FALSE|FALSE (ssRNA)
# RNA: GGGAGUUCUACAGUCCGACGAUCGAAUUGACCAUGUCAGUUUUUAAAAUUUUCUAAAAUAAUGCCAUUUUAUGAUAAAAUACAUUUUUGCAAAAAUUCAGAAAUGUAGUAACAUUUAAUGAAUACGACCACGGAAAGUAUUGUCAACAGAGGAUUGAGCAUCA
# B2: chr16:67134085:67134086:+_ENSG00000067955_ENST00000412916|hu_hu|FALSE|FALSE (ssRNA)
# RNA: GGGAGUUCUACAGUCCGACGAUCCUGAAUUGACUGUGUCAGUUUUUCACCCUUUAAAAUAAUGCCAUUUAAUGAUAAAAUACAUUUUUCAAAAAUUCAGAAAUGUAGUAACAUUUAAUAAAUGUGACCAUGAAAAAUAUUUGUCAACAGAGGAUUGAGCAUCA
# B3: chr5:6374476:6374477:-_ENSG00000133398_ENST00000255764|hu_mus|FALSE|FALSE (ssRNA)
# RNA: GGGAGUUCUACAGUCCGACGAUCUAGGCUUUUAAAUUUCUUCAUUGUGUCGAUCUUGCCCUUGACUUGCUCGUUUUUAGCUAGAGCCCUCUCCAGGCAUUCUUUGGUGUAGAGCUGGGGAUUCCGACCUUGAUCAAUGUAUUCCAACAGAGGAUUGAGCAUCA
# B4: 117884203_117884323_1758_3pUTR_ENSG00000047932_ENST00000052569|human|control|control (ssRNA)
# RNA: GGGAGUUCUACAGUCCGACGAUCAAAUUGCUUUACAUGCAAUAGCUAAUUAUGGUCUACCACAGAAAACAGGGUGUUUUAUGCAUUGAGAAUUGUUCACAUGAAGCCCUGAGGUACCCGCCUUUCAUUUAGGCAACAAACAGCCAACAGAGGAUUGAGCAUCA
# B5: 48376308_48376428_337_CDS_ENSMUSG00000031558_ENSMUST00000170109|mouse|control|control (ssRNA)
# RNA: GGGAGUUCUACAGUCCGACGAUCGGGCACACUGCGCAGUGCCAGCCCAUGACAGUCCACCGUGCUGCCUGAACAGGAGCACUGGGCCGGGCACGCCUGCGGCGCCACCUUGUUCAAGAUCGACAACACUAACCCCAGCGAUAGCAACAGAGGAUUGAGCAUCA
# B6: chr8:13147844:13147845:+_ENSMUSG00000031446_ENSMUST00000016680|mus_mus|FALSE|FALSE (ssRNA)
# RNA: GGGAGUUCUACAGUCCGACGAUCAAUAUUAACAAUUUGUAGACACAAUGAACUUAAAAAUAAGAAGUAGAAAUAGAAAUCUAUUUGGUCUUUCAGAGACCACAUCAUAGAACUCAUAAAUGAAAAUGUACAAAUAUAGAAAUGCAACAGAGGAUUGAGCAUCA
# B7: chr14:102516957:102516958:+_ENSG00000197102_ENST00000360184|hu_hu|FALSE|FALSE (ssRNA)
# RNA: GGGAGUUCUACAGUCCGACGAUCAGCUCAGACCUUCCAAAUAUUUUAAAAAUGAAUAAAUGUUAAAUACCAACUUUCACUAUUACAGAAAGGGGCAGCUAGAAAAGUUUACUCUGUGCACAAGACUGCGACACCCCGCUCGUACAACAGAGGAUUGAGCAUCA
# B8: chr5:92873050:92873051:-_ENSMUSG00000029426_ENSMUST00000031377|mus_hu|FALSE|FALSE (ssRNA)
# RNA: GGGAGUUCUACAGUCCGACGAUCCAGCACCCAACAACAACAAAAUUACUAUACAAGGGUUUAUUAAAUACUUGCUAGACACAUAAAAGAACAAUUUCAGAGCCCACAUGAUUUUAUAAAGCUUAAUGGCCAGCCAUGUCAGCCCAACAGAGGAUUGAGCAUCA
# B9: chr5:40767622:40767623:-_ENSG00000132356_ENST00000397128|hu_mus|hu_hu_hu_mus_False|38_48 (ssRNA)
# RNA: GGGAGUUCUACAGUCCGACGAUCAUCUUUUAUUGCGGCCCUCUUCAUGGGAUCCACCUGCAGCAUAUGUUUCAAAAGGCUGAUUACAGAAGGAUUUAAAUAUUGAGGGGUAUAAAAGAUCCCAUCACAUAUCUUCUUAAAAAGCAACAGAGGAUUGAGCAUCA
# B10: chr1:60041781:60041782:+_ENSMUSG00000041040_ENSMUST00000036540|mus_hu|FALSE|FALSE (ssRNA)
# RNA: GGGAGUUCUACAGUCCGACGAUCAAGUUUACAAUAGUAAAGUAAAUGCAGUAGUGGCAAAUUUUCUUUUAUUUUCCUUCACAAAAGAAAAUCUUUAUAACCCAGUCCUAGUCUUGGACAUAGUGAAAGCUAUAAAUUCUGACUCAACAGAGGAUUGAGCAUCA
# B11: chr7:126859785:126859786:-_ENSMUSG00000030942_ENSMUST00000033236|mus_hu|FALSE|FALSE (ssRNA)
# RNA: GGGAGUUCUACAGUCCGACGAUCUAUAUUACACACAAAUGUUAAAAAAAAAAAAAAAAAACAGACAUAAACAAGAAAAUCACAAAAGUACAAAAACUUCACUAAACAAUUCACUUCUAACCUACAUGAUCCACAUUUUUGCAACAACAGAGGAUUGAGCAUCA
# B12: chr4:154931852:154931853:+_ENSMUSG00000029064_ENSMUST00000030940|mus_mus|FALSE|FALSE (ssRNA)
# RNA: GGGAGUUCUACAGUCCGACGAUCUUUUAUUGUAGUAUUUCCUUUUAAAAUUGGACCAACCCAAAACAAAAUGAAACCAAAAAAACAAAAACAAAACAAAAUAACAAAAUAAACCAAAAACAAUGGCCCCAGAAAAAAUGCACACAACAGAGGAUUGAGCAUCA
# B13: chr16:57153313:57153314:+_ENSMUSG00000022752_ENSMUST00000166897|mus_mus|FALSE|FALSE (ssRNA)
# RNA: GGGAGUUCUACAGUCCGACGAUCCAAAAAAAAUUAAAAAGGAUUAAUUGAAUACAAAAGAAGUAUAUUUUACAGCACUUACUAUGUUAAAAACUAACAUACUAUAAAAUACUCACAUAUUAUACAAACAGCUAUAAAAAAACACAACAGAGGAUUGAGCAUCA
# B14: chr16:57153313:57153314:+_ENSMUSG00000022752_ENSMUST00000166897|mus_mus|motif|central (ssRNA)
# RNA: B13 RNA with U82G, A83G
# B15: chr5:92873050:92873051:-_ENSMUSG00000029426_ENSMUST00000031377|mus_hu|motif|central (ssRNA)
# RNA: B8 RNA with U75G, A76G
# B16: 57609423_57609543_1342_3pUTR_ENSG00000101166_ENST00000355937|human|control|control (ssRNA)
# RNA: GGGAGUUCUACAGUCCGACGAUCACUAAGUUACAAAACUUGGGCAAAUCAAUACAGUACUCUUUUAUAAUGAAACCAUACUUUUGUUGGAGUCAUGUUACUUUAGUGAUAAUUUUCACUCCAAAAAUAUUUAAGUACCAAAUCCAACAGAGGAUUGAGCAUCA
# Biological target: T1, UNK ZnF1-3
# Assay: nsRBNS (natural sequence RNA bind-n-seq); RBNS binding buffer (assumed for nsRBNS): 25 mM Tris pH 7.5, 150 mM KCl, 3 mM MgCl2, 0.01% Triton X-100, 500 ug/ml BSA, 20 U/ml SUPERase-In, 4 C; UNK is unkempt and MSI1 is Musashi-1; names of the RNAs are library labels; protein concentration not given here; high values mean tight binding
row,Binder,binding signal [enrichment R]
1,B1,4.09
2,B2,0.889
3,B3,0.465
4,B4,1.15
5,B5,0.634
6,B6,3.41
7,B7,3.32
8,B8,3.35
9,B9,1.64
10,B10,0.593
11,B11,10.5
12,B12,3.7
13,B13,11.1
14,B14,3.65
15,B15,4.28
16,B16,0.487
